Sampled rows, rich in hits. Any-hit rate of the full collection: about 11%.
BAZ2B inh = BAZ2B (human) inhibition. 360,000 compounds, 4.4% hits. Q9UIF8. AlphaScreen BAZ2B-H3K14Ac peptide displacement. Potency, µM (highest dose often 114 µM), inactives show at the top dose activity change, negative = inhibition, usual class: inhibitors; further: on the % scale 0 is the no-effect control and ±100 the full control effect; nearly all actives have a fitted effect of over 60% in size
Target sequence (Q9UIF8 whole entry, looked up): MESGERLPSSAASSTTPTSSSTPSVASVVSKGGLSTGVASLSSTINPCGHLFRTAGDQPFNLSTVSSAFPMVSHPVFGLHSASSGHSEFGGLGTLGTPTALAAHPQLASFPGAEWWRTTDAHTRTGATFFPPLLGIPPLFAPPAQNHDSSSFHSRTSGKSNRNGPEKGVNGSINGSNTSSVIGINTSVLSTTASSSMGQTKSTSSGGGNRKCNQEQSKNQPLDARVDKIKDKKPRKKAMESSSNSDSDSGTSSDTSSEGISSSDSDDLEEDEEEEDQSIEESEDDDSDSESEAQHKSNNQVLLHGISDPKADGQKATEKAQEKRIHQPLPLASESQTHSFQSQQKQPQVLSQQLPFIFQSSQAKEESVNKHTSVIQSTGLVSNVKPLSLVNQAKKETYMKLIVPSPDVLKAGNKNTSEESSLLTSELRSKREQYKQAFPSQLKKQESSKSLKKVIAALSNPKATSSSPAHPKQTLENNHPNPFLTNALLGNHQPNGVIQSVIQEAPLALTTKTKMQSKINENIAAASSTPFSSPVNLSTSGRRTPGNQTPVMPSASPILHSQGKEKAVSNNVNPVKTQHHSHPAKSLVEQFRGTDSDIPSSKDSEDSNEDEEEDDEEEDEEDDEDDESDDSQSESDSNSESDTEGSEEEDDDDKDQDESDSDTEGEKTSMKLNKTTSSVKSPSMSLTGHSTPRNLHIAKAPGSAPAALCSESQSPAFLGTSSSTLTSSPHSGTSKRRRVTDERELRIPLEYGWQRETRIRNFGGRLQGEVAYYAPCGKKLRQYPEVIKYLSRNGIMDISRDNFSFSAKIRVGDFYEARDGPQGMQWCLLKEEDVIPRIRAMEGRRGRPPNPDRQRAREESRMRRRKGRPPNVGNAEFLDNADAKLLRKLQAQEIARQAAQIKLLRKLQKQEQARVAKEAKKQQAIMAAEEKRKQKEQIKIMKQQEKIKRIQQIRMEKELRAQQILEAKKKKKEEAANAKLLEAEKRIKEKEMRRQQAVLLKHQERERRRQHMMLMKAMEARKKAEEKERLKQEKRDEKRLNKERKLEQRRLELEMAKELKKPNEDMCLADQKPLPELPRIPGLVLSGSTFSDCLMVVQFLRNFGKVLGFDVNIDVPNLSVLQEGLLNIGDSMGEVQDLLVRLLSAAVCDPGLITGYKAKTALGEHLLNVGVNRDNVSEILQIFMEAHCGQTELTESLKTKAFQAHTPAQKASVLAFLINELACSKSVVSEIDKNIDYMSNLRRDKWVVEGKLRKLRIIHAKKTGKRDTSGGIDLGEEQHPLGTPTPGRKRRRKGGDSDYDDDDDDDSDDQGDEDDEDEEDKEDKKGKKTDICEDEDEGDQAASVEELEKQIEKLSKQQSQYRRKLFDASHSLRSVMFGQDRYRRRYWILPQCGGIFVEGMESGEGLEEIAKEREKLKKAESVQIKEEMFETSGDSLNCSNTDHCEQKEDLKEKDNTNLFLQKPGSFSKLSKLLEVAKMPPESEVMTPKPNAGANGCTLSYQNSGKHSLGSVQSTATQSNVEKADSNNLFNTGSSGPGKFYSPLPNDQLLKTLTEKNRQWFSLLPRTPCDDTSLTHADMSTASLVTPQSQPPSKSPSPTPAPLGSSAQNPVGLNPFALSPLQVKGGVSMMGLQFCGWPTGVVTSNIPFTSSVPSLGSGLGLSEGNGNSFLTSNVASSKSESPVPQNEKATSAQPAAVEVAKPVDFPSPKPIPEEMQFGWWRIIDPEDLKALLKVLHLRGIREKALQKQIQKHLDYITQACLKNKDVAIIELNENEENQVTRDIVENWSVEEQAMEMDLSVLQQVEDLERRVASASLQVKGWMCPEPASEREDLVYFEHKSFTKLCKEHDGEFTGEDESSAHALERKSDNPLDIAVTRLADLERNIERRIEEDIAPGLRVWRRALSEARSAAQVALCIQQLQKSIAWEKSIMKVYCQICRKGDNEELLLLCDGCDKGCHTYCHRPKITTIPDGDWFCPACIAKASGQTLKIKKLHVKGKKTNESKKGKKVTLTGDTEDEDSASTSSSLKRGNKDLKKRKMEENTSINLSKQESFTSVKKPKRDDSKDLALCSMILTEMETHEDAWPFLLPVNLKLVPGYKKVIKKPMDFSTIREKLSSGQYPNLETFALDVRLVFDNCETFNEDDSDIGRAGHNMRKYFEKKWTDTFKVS
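BAZ2B (50 nM) with biotin-H3(5-23)K14Ac peptide (50 nM) in PBS pH 7.4, 0.01% Tween-20, preformed 30 min, then compound 30 min at room temperature; top concentration 110uM. AlphaScreen streptavidin donor/nickel chelate acceptor beads (10 ug/mL final), 20 min dark, signal read.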
JMJD2A Tudor = inhibitors of human JMJD2A Tudor domain. 390,000 compounds, 4.4% hits. AlphaScreen JMJD2A-Tudor / H3K4me3 peptide binding. O75164. Potency, µM (titrated, usually from 114 µM), inactives show at the highest dose activity change, negative = inhibition, hits mostly inhibitors; further: on the % scale 0 is the no-effect control and ±100 the full control effect; nearly all actives have a fitted effect of over 50% in size
G9a block = inhibitors of human histone lysine methyltransferase G9a. Q96KQ7. G9a H3K9 monomethylation, AlphaScreen, 2 h. Potency, µM (titrated, usually from 102 µM), without a hit: top-dose activity, negative = inhibition, actives largely listed as inhibitors. 350,000 compounds, 8.8% hits. AID 504332; further: on the % scale 0 is the no-effect control and ±100 the full control effect; nearly all actives have a fitted effect of over 75% in size
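Signal arises when biotinylated H3K9 peptide, once monomethylated, bridges streptavidin donor and antibody-captured acceptor beads. Enzyme at 20 nM was preincubated 15 min with test compounds; peptide 500 nM and SAM 20 uM then reacted for 2 h.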
L3MBTL1 block = inhibitors of human L3MBTL1; AlphaScreen L3MBTL1–H3K9me1 peptide binding; Potency, µM (doses to about 57.1 µM), for inactives: top-dose activity, negative = inhibition, actives largely listed as inhibitors; 230,000 compounds, 0.66% hits; AID 485360; further: on the % scale 0 is the no-effect control and ±100 the full control effect; nearly all actives have a fitted effect of over 60% in size
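Displacement of a biotinylated histone H3(1-15) peptide monomethylated at Lys9 (75 nM) from L3MBTL1 (50 nM) was measured by AlphaScreen after a 30 min room-temperature compound incubation; cefsulodin titration served as intraplate control.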
HP1b binding inh = inhibitors of HP1-beta chromodomain binding to methylated histone tails; P83916; AlphaScreen HP1-beta / biotin-H3K9me3 peptide binding; Potency, µM (highest dose often 114 µM), without a hit: at the top dose activity change, negative = inhibition, most hits filed as inhibitors; 390,000 compounds, 0.56% hits; further: nearly all actives have a fitted effect of over 70% in size
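HP1-beta protein (50 nM final) preincubated 30 min at room temperature with biotinylated H3(1-18)K9me3 peptide (50 nM) in PBS pH 7.4, 0.01% Tween-20, then compound added for 30 min. AlphaScreen streptavidin donor/nickel chelate acceptor beads (10 ug/mL final), 30 min dark, luminescence read.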
* = called active by the depositor; u = inconclusive; x = no result given; ! = not confirmed by another sample; [ ] = dose if it differs, or a comment. The call rests on the fitted dose curve; in most records, active means well fitted inhibition curve with a large enough effect; inconclusive means small, poorly fitted or top-dose-only effect; inactive means no such curve, though single readings can be large or run the other way. Potency means the concentration at half of the fitted maximal effect.

SMILES	BAZ2B inh	JMJD2A Tudor	G9a block	L3MBTL1 block	HP1b binding inh
Cc1ccc(-c2nc(S(=O)(=O)c3ccc(C)cc3)c(N(C)C)o2)cc1	u	u	10µM*	x	-12%
CC(CC(=O)Nc1nnc(CC(C)(C)C)s1)c1ccccc1 (stereo not drawn)	5%	-12%	40µM*	0%	-7%
CCOc1ccc(N(CC(=O)NC2CCCCC2)C(=O)Cn2nnc(-c3ccc(C)o3)n2)cc1	-25%	-8%	45µM*	x	3%
CCc1c(-c2ccccc2)nc2sc3c(c2c1N)CCCC3	-29%	-22%	2%	-9%	10%
CC1=Nc2cccc3cccc(c23)N1	-5%	u	25µM*	-15%	u
Cc1ccc(NC2=NCCC2)cc1Cl	39%	-6%	-3%[59 µM]	20%	17%
Cc1ccc(NC(=O)C2=CC(c3cccs3)=NS(=O)(=O)N2C)cc1	-35%	-25%	9%	-8%	-8%
CC[n+]1c(C)sc2cc(C)ccc21	-38%	1%	u	0%	59%
CCCN1CCC(=NNc2ccc(S(N)(=O)=O)cc2[N+](=O)[O-])CC1	-23%	-25%	14µM*	-6%	0%
COc1cc(/C=N/n2c(-c3n[nH]c4c3CCC4)n[nH]c2=S)ccc1O	-34%	3.2µM*	u	x	u
Cc1ccc2nc(NC(=O)CSc3nccn3Cc3ccc(Cl)cc3)sc2c1	-13%	-25%	0%[59 µM]	x	-21%[57 µM]
C=CCc1ccccc1OCC(O)CN1CCN(c2ccccc2)CC1 (stereo not drawn)	50µM*	u	u	x	-13%
Cc1ccc(C(=O)Nc2cc3c(cc2N2CCCCC2)n(C)c(=O)n3C)cc1	-18%	-14%	-3%[59 µM]	x	61%
CC1=C(C(=O)Nc2ccc(C)c(C)c2)C2(CCCCCC2)OC1=O	-14%	-6%	5%[59 µM]	x	16%
CCOc1cc(CNc2ccc3c(c2)OCCO3)cc(Br)c1OC	22µM*	40µM*	4µM*	x	-69%
Cc1ccc(NC(=S)Nc2cccc3cnccc23)cc1	u	-27%	35µM*	x	-7%
O=C(CCc1ccccc1)NCc1ccccc1	5%	-13%	9%	x	24%
CNc1nc(-c2ccc3c(c2)CCN3C(=O)c2ccccc2F)cs1	50µM*	u	50µM*	-3%	u
COc1ccc(N2CCN(c3ccc(-c4nc(-c5ccccc5C)no4)cc3[N+](=O)[O-])CC2)cc1	-1%	-6%	-23%[59 µM]	x	34%
CCOc1ccc(CCNC(=O)c2ccc3c(Cl)c4c(nc3c2)CCCC4)cc1	-11%	-11%	-42%[59 µM]	x	16%
CCSc1nnc2n(-c3cccc(C)c3)c(=O)c3c4c(sc3n12)CCCC4	-2%	-8%	-44%[59 µM]	x	32%
COc1ccc(C2(N3CCN(c4cc(C)ccc4C)CC3)C(=O)c3ccccc3C2=O)cc1	u	u	u	x	-15%
COc1ccc(Cl)cc1-c1n[nH]c(=S)n1C1CCCCC1	-20%	35µM*	1.4µM*	x	15%
CCOC(=O)c1cc(C)n(CC2CCC(C(=O)Nc3ccc(C(C)=O)cc3)CC2)c1C (stereo not drawn)	-16%	-8%	-8%[59 µM]	x	36%
COCCCNC(=O)C1CCCN(c2nn3cc(-c4ccc(C)cc4)nc3s2)C1 (stereo not drawn)	-18%	-26%	-4%[59 µM]	x	2%
COc1ccc(Nc2nc(C#N)nc(NC3CCCC3)n2)cc1	x	-29%	x	x	x
COc1ccccc1OCCCCN1CCC(C)CC1	u	13µM*	25µM*	x	u
Oc1ccccc1C(=S)N1CCCCC1	-4%	3%	10µM*	1%	-18%
Cc1ccc(-c2c3c([nH]c(=S)c2C#N)CCCC3)o1	50µM*	40µM*	4.5µM*	u	u
O=C1NCN(c2ccccc2)C12CCN(CCCC(c1ccc(F)cc1)c1ccc(F)cc1)CC2	u	40µM*	10µM*	u	-31%

Bioassay records (PubChem BioAssay)
